Source: PubChem
The list is not random: actives were taken first. Their share in the collection is about 2.4%.
Pol eta inh-1: qHTS for Inhibitors of Polymerase Eta; DNA polymerase eta (Homo sapiens), Q9Y253; recombinant Pol eta, fluorescent DNA replication assay; Potency, µM (titrated, usually from 114 µM), for inactives: at the top dose activity change, negative = inhibition, hits mostly inhibitors; 1.2% of 390,000 active; AID 588591, 2011; also: % is scaled to controls: 0 for no effect and ±100 for the full control effect
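Pol eta at 10 nM preincubated with compounds 15 min at room temperature; reaction started with fluorescent substrate (50 nM final) and read kinetically at 0 and 10 min.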
Pol iota inh: qHTS for Inhibitors of Polymerase Iota | Potency, µM (highest dose often 115 µM), inactives show at the highest dose activity, negative = inhibition, most hits filed as inhibitors | DNA polymerase iota (Homo sapiens), Q9UNA4 | Pol iota fluorescent replication assay, 10 min | 1% of 390,000 active
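Pol iota at 10 nM preincubated 15 min with compounds at room temperature; reaction started with fluorescent substrate, 50 nM final. Fluorescence read kinetically at 0 and 10 min; buffer-only wells as negative control.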
POLB inh: qHTS Assay for Inhibitors of DNA Polymerase Beta; P06746; Pol beta primer extension/strand displacement, fluorescence kinetic; Potency, µM (series often up to 114 µM), for the others: top-dose activity change, negative = inhibition, usual class: inhibitors; 1.3% of 340,000 active; AID 485314, 2010; also: % is scaled to controls: 0 for no effect and ±100 for the full control effect
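Pol beta (10 nM) was preincubated with compound for 15 min at room temperature. The reaction was then started with 50 nM substrate and read immediately and after a further 10 min at room temperature.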
FEN1 inh: qHTS Assay for the Inhibitors of Human Flap endonuclease 1 (FEN1). 0.35% of 390,000 active. Potency, µM (top dose mostly 114 µM), for the others: top-dose activity change, negative = inhibition, hits mostly inhibitors. Recombinant FEN1 flap cleavage, fluorescence, 15 min; also: % is scaled to controls: 0 for no effect and ±100 for the full control effect; nearly all actives have a fitted effect of over 65% in size
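Recombinant FEN1 (10 nM) was preincubated with pin-transferred compounds for 15 min at room temperature, then flap DNA substrate (50 nM final) was added. Plates were read at 0 and 15 min, and normalized concentration–response data were fitted to a four-parameter Hill equation.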
TDP1 inh: qHTS Assay for Inhibitors of Tyrosyl-DNA Phosphodiesterase (TDP1). 0.28% of 350,000 active. AID 485290, 2010. Potency, µM (highest dose often 130 µM), without a hit: at the top dose activity change, negative = inhibition, hits mostly inhibitors. Tyrosyl-DNA phosphodiesterase 1 (Homo sapiens), Q9NUW8. recombinant TDP1, AlphaScreen DNA substrate cleavage; also: % is scaled to controls: 0 for no effect and ±100 for the full control effect; nearly all actives have a fitted effect of over 40% in size
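Steps: enzyme plus compound, 15 min RT; add biotin/phosphotyrosine-FITC oligonucleotide (15 nM final), react 5 min; add donor/acceptor beads (10 ug/ml final), 10 min; read AlphaScreen. Tdp1 at 1 nM final.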
Pol kappa inh-1: qHTS for Inhibitors of Polymerase Kappa. DNA polymerase kappa (Homo sapiens), Q9UBT6. purified Pol kappa, fluorescent DNA synthesis assay, 10 min. 0.53% of 400,000 active. Potency, µM (titrated, usually from 107 µM), for inactives: top-dose activity, negative = inhibition, actives largely listed as inhibitors; also: % is scaled to controls: 0 for no effect and ±100 for the full control effect
Target sequence (Q9UBT6 whole entry, looked up): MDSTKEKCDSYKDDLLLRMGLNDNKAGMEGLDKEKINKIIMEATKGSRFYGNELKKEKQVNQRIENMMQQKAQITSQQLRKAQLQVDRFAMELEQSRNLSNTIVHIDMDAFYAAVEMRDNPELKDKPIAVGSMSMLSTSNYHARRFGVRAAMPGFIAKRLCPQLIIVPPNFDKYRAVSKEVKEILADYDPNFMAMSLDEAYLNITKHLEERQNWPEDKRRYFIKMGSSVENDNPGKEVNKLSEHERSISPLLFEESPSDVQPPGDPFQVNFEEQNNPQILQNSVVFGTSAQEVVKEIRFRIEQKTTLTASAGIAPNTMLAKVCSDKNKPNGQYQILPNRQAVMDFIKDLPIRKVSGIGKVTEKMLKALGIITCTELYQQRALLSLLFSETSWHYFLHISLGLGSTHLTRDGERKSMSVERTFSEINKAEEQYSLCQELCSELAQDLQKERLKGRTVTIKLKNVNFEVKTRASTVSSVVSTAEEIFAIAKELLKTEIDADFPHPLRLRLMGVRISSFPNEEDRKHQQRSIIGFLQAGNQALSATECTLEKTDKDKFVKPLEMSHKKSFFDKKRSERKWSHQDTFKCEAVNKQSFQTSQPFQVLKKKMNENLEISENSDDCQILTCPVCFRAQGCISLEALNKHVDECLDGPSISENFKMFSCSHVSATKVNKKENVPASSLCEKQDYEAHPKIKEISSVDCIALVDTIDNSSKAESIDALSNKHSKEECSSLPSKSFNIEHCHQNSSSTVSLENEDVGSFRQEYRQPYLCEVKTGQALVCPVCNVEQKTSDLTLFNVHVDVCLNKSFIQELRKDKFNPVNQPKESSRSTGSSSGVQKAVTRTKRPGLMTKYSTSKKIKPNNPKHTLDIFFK
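Activity was followed as the change in fluorescence between reads at 0 and 10 min after starting the reaction with 50 nM substrate. Beforehand, 10 nM polymerase had been preincubated with compound for 15 min at room temperature.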
TbPGK inh: qHTS for inhibitors of Phosphogylcerate Kinase: Hit Validation Screen | shares compounds with Pol kappa inh-1 | TbPGK coupled GAPDH assay, Kinase-Glo luminescence | Potency, µM (titrated, usually from 57.5 µM), for inactives: at the top dose activity change, negative = inhibition, most hits filed as inhibitors | 79% of 500 active | AID 686980, 2013; also: % is scaled to controls: 0 for no effect and ±100 for the full control effect; nearly all actives have a fitted effect of over 65% in size
Pol iota confirm: qHTS for Inhibitors of Polymerase Iota: Confirmatory Assay for Cherry-picked Compounds | AID 720496, 2013 | Pol iota primer extension, TAMRA/BHQ fluorescence | shares compounds with Pol kappa inh-1 | Potency, µM, most hits filed as inhibitors | 77% of 1,500 active
Pol kappa inh-2: qHTS for Inhibitors of Polymerase Kappa: Confirmatory Assay for Cherry-picked Compounds | Potency, µM, most hits filed as inhibitors | 76% of 920 active | purified Pol-kappa, fluorescent strand-displacement substrate | AID 720501, 2013 | shares compounds with Pol eta inh-1
Pol eta inh-2: qHTS for Inhibitors of Polymerase Eta: Confirmatory Assay for Cherry-picked Compounds | shares compounds with Pol eta inh-1 | Pol eta primer extension, TAMRA/BHQ fluorescence, 10 min | Potency, µM, most hits filed as inhibitors | 64% of 2,600 active | AID 720502, 2013
Active calls of the source: *; u = inconclusive; x = no result given; [ ] = another dose, or the depositor's remark. Calls follow the shape of the dose curve; as a rule, active = well fitted curve in the direction sought with a large enough effect; inconclusive = small, poorly fitted or top-dose-only effect, or another doubt; inactive = no such curve, though single readings can be large; an effect the other way counts as inactive or inconclusive. Potency is read from the fitted curve at half-maximal effect.

SMILES | Pol eta inh-1 | Pol iota inh | POLB inh | FEN1 inh | TDP1 inh | Pol kappa inh-1 | Pol iota confirm | Pol eta inh-2 | others
CCS(=O)(=O)N1N=C(c2ccc(C)cc2)CC1c1cc2ccc(OC)cc2nc1Cl (stereo not given) | u | 1.8% | 2.0% | 0.2% | 1.1% | -9.5% | x | x
CCCC[N+](C)(C)CCC(=O)NC(C)(C)CS(=O)(=O)[O-] | 12.6µM* | u | 20µM* | 1.7% | -4.9% | -27.2% | x | 75.7* | TbPGK inh=u
O=C(N/N=C/c1ccc(-c2ccc(S(=O)(=O)Nc3ncccn3)cc2)o1)c1cc2ccccc2cc1O | 0.891µM* | 1.26µM* | 12.6µM* | 15.8µM* | x | 4.47µM* | 16.8* | 4.78* | TbPGK inh=u;Pol kappa inh-2=3.77*
O=S(=O)(NCc1cccs1)c1ccc(Cl)s1 | -0.3% | -2.4% | 6.1% | 14.4% | 3.1% | -7.6% | x | x
O=C(COC(=O)CNC(=O)c1ccc([N+](=O)[O-])o1)Nc1ncc(Cl)cc1Cl | u | u | x | -2.8% | -19.2% | -21.2% | x | u
Cc1ccc(NS(=O)(=O)c2ccc3c(c2)CC(=O)N3C)cc1C | x | x | x | x | 1.5% | x | x | x
COCCNC(=O)CN1CCC(NC(=O)c2ccco2)CC1 | -12.1% | 6.3% | -22.1% | 1.4% | 0.0% | -5.1% | x | x
C=CCOc1ccc(C=NNc2ccc(S(=O)(=O)Nc3ccccc3C(=O)O)cc2[N+](=O)[O-])cc1OC | u | 14.1µM* | x | u | -16.2% | u | 18.9* | 84.9* | TbPGK inh=5.17µM*;Pol kappa inh-2=u
COc1ccccc1N1CCN(C(=O)CCNS(=O)(=O)c2ccc3c(c2)CCN3C(=O)C2CC2)CC1 | -4.3% | 22.4% | 14.4% | 3.9% | 0.0% | 0.7%[60.1 µM] | x | x
O=C(N/N=C/c1ccc([N+](=O)[O-])o1)c1cc2c(ccc3ccccc32)o1 | 31.6µM* | u | 3.16µM* | u | 0.0% | -25.2% | 26.7* | 19*
CCOc1ccc(NC(=O)Cn2c(=O)n(CC(=O)NCCc3ccccc3)c(=O)c3sccc32)cc1 | 19.8% | -3.3% | 24.2% | 3.4% | -1.8% | 9.4% | x | x
C/C(=N\Nc1ccc(Cl)c(C(=O)O)c1)c1ccc[nH]1 | 14.1µM* | 44.7µM* | 31.6µM* | -31.7% | u | 44.7µM* | 53.2* | 26.9*
CC(=O)Nc1ccc2c(COC(=O)CC3Sc4ccccc4NC3=O)cc(=O)oc2c1 (stereo not given) | 20µM* | u | 7.94µM* | -24.9% | 20µM* | 35.5µM* | 59.7* | 47.8*
O=C(O)CCn1c(=O)c2cccn2c2cccnc21 | x | 9.6% | u | -8.9% | 0.0% | -6.2% | x | x
